ABCB6 inh MLPCN – inhibitors of human ABC transporter ABCB6. fluorescence ratio to DMSO, % at 10 µM. K562-ABCB6 porphyrin accumulation, flow cytometry, 1 h; stronger effect = lower value. 0.19% of 360,000 active;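 active = fluorescence ratio to DMSO below 75%, the collection mean minus 3 SD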;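 also: signal is porphyrin accumulated inside mitochondria; lower ratio means ABCB6 inhibition with less porphyrin fluorescence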
CRFR2-BP antag – CRF-BP/CRF-R2 complex antagonism; HEK293 CRF-R2/CRF-BP, CRF-induced calcium fluorescence; inhibition, % at 11.8 µM; 0.59% of 350,000 active;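 active = inhibition of the ligand-induced calcium signal above about 50% at the single tested concentration, limit read from the data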
MEKK2wt PB1 HTS – raises or lowers MEK5 binding to wildtype human MEKK2 PB1 domain; 1.1% of 290,000 active; bead flow cytometry, Alexa488-MEK5 binding to MEKK2 WT; actives lie on both sides; binding response (% of control), % at 10 µM; Q9Y2U5; AID 1531; in the data active = binding response below about 67% or above about 130%
MEKK2 mut-MEK5 – signal of MEK5 binding to mutant human MEKK2 PB1 domain. bead flow cytometry, Alexa488-MEK5 binding to MEKK2 mutant. percent response, % at 10 µM. 0.35% of 290,000 active. AID 1530; in the data active = percent response above about 24%, passing the limit was not always enough
CRFBP-R2 agonist – agonists of human CRF-binding protein/CRF-R2 receptor complex | HEK293 CRF-R2/CRF-BP, calcium dye fluorescence (FLIPR); percent of saturating CRF peptide response | activation, % at 13.2 µM | 0.46% of 350,000 active | AID 588473;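 active = activation of at least 50%, plus an integration ratio under a set limit after plate pattern correction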
MEKK3 PB1 HTS – modulators (inhibitors or enhancers) of MEK5 binding to human MEKK3 PB1 domain. Q99759. bead-based flow cytometry, Alexa488-MEK5 binding to MEKK3; actives lie on both sides; 0 = blocked by unlabeled MEK5, 100 = vehicle. binding response (% of control), % at 10 µM. 1.4% of 290,000 active;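 active = binding response more than 3 SD above or below the average of its plate-row segment, actives on both sides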;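 also: Alexa488 bead fluorescence after subtracting the streptavidin-only scavenger bead signal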
MEKK2wt confirm – raises or lowers MEK5 binding to wildtype human MEKK2, retest; shares compounds with MEKK3 PB1 HTS; bead flow cytometry, Alexa488-MEK5 binding to MEKK2 WT; actives lie on both sides; binding response (% of control), % at 10 µM; 2.4% of 5,900 active; AID 1892; in the data active = binding response below about 16% or above about 210%; inactive = in between
MEKK2mut-MEK5 – signal of MEK5 binding to mutant human MEKK2, retest; bead flow cytometry, Alexa488-MEK5 binding to MEKK2 mutant; percent response, % at 10 µM; AID 1893; shares compounds with MEKK3 PB1 HTS; 2% of 5,900 active; in the data active = percent response mostly above about 71%, no sharp cut-off; inactive = mostly below about 38%;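 also: higher means compound restores mutant binding toward wildtype level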
MEKK3 confirm – confirmation of inhibitors of MEK5 binding to human MEKK3; shares compounds with MEKK3 PB1 HTS; bead flow cytometry, Alexa488-MEK5 binding to MEKK3; stronger effect = lower value; binding response (% of control), % at 10 µM; 1.8% of 5,900 active; AID 1894;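 active = binding response below 72% of control, or above a set upper limit, though filed actives all read lower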
A number is an active result; i = inactive; nt = no result given; ! = not confirmed by another sample; [ ] = dose if it differs, or a comment. Only some compounds are listed: those with a hit (about 2.9% of all), similar ones and a draw of the others.

SMILES	ABCB6 inh MLPCN	CRFR2-BP antag	MEKK2wt PB1 HTS	MEKK2 mut-MEK5	CRFBP-R2 agonist	MEKK3 PB1 HTS	MEKK2wt confirm	MEKK2mut-MEK5	MEKK3 confirm
CCN1C(=O)NC(=O)/C(=C/c2cc(C)n(-c3sc(C)c(C)c3C#N)c2C)C1=O	i	i	i	i	i	130	i	i	i
C1=NCCc2c1[nH]c1ccccc21	i	i	nt	nt	i	nt	nt	nt	nt
CCOC(=O)[C@]12Cc3c(cc(OC)c(OC)c3OC)[C@H]1N(C)C(=O)c1cc(OC)ccc12	i	nt	nt	nt	nt	nt	nt	nt	nt
C1=C(c2c[nH]c3ccccc23)CCN(Cc2ccccc2)C1	i	i	i	i	i	i	nt	nt	nt
Nc1ccc2c(c1)Cc1ccccc1-2	i	i	i	i	i	133.0	i	i	i
CC(C)Oc1ccc(C2(C#N)CC[N+](C)(C)CC2)cc1	i	i	i	i	i	i	nt	nt	nt
c1ccc(C(OCCN2CCNCC2)c2ccccc2)cc1	i	i	i	i	i	i	nt	nt	nt
CC(C)n1c(O)c(C2c3cc(Cl)ccc3Oc3[nH]c(=O)n(C(C)C)c(=O)c32)c(=O)[nH]c1=O (centres undefined)	i	i	i	i	i	i	nt	nt	nt
COc1ccc2c(c1)c(C(=O)CN1CCN(C)CC1)c(C)n2Cc1ccccc1	i	i	141	i	i	i	i	i	i
CCCNC(=O)c1c(N)n(CC2CCCO2)c2nc3ccccc3nc12 (centres undefined)	i	i	i	i	i	123	i	i	i
COc1cc(CNCCc2ccc3c(c2)OCO3)ccc1O	i	i	i	i	i	i	nt	nt	nt
Cc1ccsc1-c1nc(CSCC(=O)N2CCC3(CC2)OCCO3)c(C)o1	i	i	i	i	i	123.0	i	i	i
Nc1cccc(SC2CC(=O)N(c3ccc(Cl)cc3C(=O)c3ccccc3)C2=O)c1 (centres undefined)	i	i	nt	nt	i	nt	nt	nt	nt
O=C(Cc1ccccc1)N1CCN(Cc2ccc(F)cc2)CC1	i	i	i	i	i	i	nt	nt	nt
CCOC(=O)c1c(C)n(Cc2ccccc2)c2ccc(OCC(O)CNC(C)(C)C)cc12 (centres undefined)	i	i	150	i	i	i	i	i	i
O=C1NC(=O)[C@]2(Cc3ccccc3N3CCN(c4ccccc4)CC32)C(=O)N1Cc1ccccc1 (some centres undefined)	i	i	i	i	i	i	nt	nt	nt
Brc1ccc2c(c1)C(OC1CN3CCC1CC3)c1ccccc1CS2 (centres undefined)	i	i	156	i	i	i	i	i	i
CC(NCc1ccc(Cl)c(Cl)c1)C(O)c1ccccc1 (centres undefined)	i	i	i	i	i	i	nt	nt	nt
Cc1[nH]c2ccc(OC(F)(F)F)cc2c1CCNCc1ccc(Cl)cc1	i	i	174.0	37.0	i	i	i	i	i
COc1ccc2[nH]cc(C3=CCNCC3)c2c1	nt	nt	182.0	174.0	nt	i	i	i	i
CC/C(=N\NC(=O)Nc1ccccc1)c1c(O)n(Cc2ccccc2)c(=O)[nH]c1=O	i	i	i	i	i	132	i	i	i
C[C@]12CCC3C(CC[C@@H]4C[C@H](O)CC[C@]34C)C1CCC2=O (some centres undefined)	i	i	nt	nt	i	nt	nt	nt	nt
CCOc1cccc(CNCCc2c(C)[nH]c3ccc(OC(F)(F)F)cc23)c1O	i	i	150.0	i	i	i	i	i	i
CC(C)C1CN1CC(O)Cn1ccnc1[N+](=O)[O-] (centres undefined)	i	nt	nt	nt	nt	nt	nt	nt	nt
COc1cccc(N2C(=O)NC(=O)/C(=C/c3ccc4c(c3)Cc3ccccc3-4)C2=O)c1	i	i	i	i	i	i	nt	nt	nt
SMILES	ABCB6 inh MLPCN	CRFR2-BP antag	MEKK2wt PB1 HTS	MEKK2 mut-MEK5	CRFBP-R2 agonist	MEKK3 PB1 HTS	MEKK2wt confirm	MEKK2mut-MEK5	MEKK3 confirm
c1ccc2c(CN3CCCCCCC3)c[nH]c2c1	i	i	nt	nt	i	nt	nt	nt	nt
OCC1CO1 (centres undefined)	i	i	nt	nt	i	nt	nt	nt	nt
COc1ccc2c3c([nH]c2c1)C(C)=NCC3	i	i	29[inhibitor]	i	i	i	i	i	i
O=c1[nH]c(=S)[nH]c(O)c1/C=C1/C=c2ccccc2=N1	i	i	i	i	i	i	nt	nt	nt
CCN(CC)c1ccc(N=Cc2c(O)n(Cc3ccccc3)c(=O)[nH]c2=O)cc1	i	i	i	i	190.0!	i	nt	nt	nt
CC1=C(C)CC2(C(=O)NC(=O)NC2=O)C(C)C1 (centres undefined)	i	i	nt	nt	i	nt	nt	nt	nt
Cc1[nH]c2ccccc2c1C1=CCNCC1	i	i	i	144.0	i	i	i	i	i
CCCCCCCSc1cc(OC)c(CCNC)cc1OC	i	i	149	i	i	i	i	i	i
CC1CN1P1(=O)OCC(C)([N+](=O)[O-])CO1 (centres undefined)	i	i	nt	nt	i	nt	nt	nt	nt
CCN(CC)c1ccc(N=Cc2c(O)n(-c3ccccc3C)c(=O)[nH]c2=O)cc1	i	i	i	i	i	i	nt	nt	nt
O=C1C2CCCN2C(c2ccc(Cl)c(Cl)c2)N1c1ccccn1 (centres undefined)	i	i	i	i	i	i	nt	nt	nt
COc1ccc(CC(C)NCCC(c2ccccc2)c2ccccc2)cc1 (centres undefined)	i	i	171	28	i	i	i	i	i
C#CCN(C)C(C)Cc1ccccc1 (centres undefined)	i	i	61.0[inhibitor]	i	i	69.0[inhibitor]	i	i	i
O=C1C2CCCN2C(c2cccc(Cl)c2)N1c1ccccn1 (centres undefined)	i	i	0.0[inhibitor]	i	i	0.0[inhibitor]	i	i	i
Cc1cc(C)n(-c2ccc(NN=C(C#N)C#N)cc2)n1	i	i	43[inhibitor]	i	53	40[inhibitor]	i	i	i
CCCCNC(C)Cc1ccccc1 (centres undefined)	i	i	nt	nt	i	nt	nt	nt	nt
O=C(O)Cn1cc(/C=C2\C(=O)NC(=O)N(c3ccc(F)cc3)C2=O)c2ccccc21	nt	nt	i	i	nt	i	nt	nt	nt
COC(=O)C1=Nc2ccccc2/C1=C\c1c(O)n(C)c(=O)n(C)c1=O	i	i	55[inhibitor]	i	i	74[inhibitor]	i	i	i
Fc1ccc(CCNCc2cccc(Cl)c2)cc1	i	i	i	i	i	75.0[inhibitor]	i	i	i
